PMC4336329 (PLoS ONE, 2015)
In all, about 310,000 compounds went through this assay and about 14,000 (4.5%) showed an effect of 50% or more. Effects have a minus sign here. The full list was thinned out, with strong results kept by preference.

The compounds below were run against human ether-à-go-go-related gene (hERG) potassium channel (human, UniProt Q12809) (assay: primary screen, population patch clamp on CHO cells stably expressing hERG; higher = less effect of the substance).
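Further: peak tail current of the secondary pulse compared with the same well before compound.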

Sequence of human ether-à-go-go-related gene (hERG) potassium channel (Q12809 whole entry, looked up): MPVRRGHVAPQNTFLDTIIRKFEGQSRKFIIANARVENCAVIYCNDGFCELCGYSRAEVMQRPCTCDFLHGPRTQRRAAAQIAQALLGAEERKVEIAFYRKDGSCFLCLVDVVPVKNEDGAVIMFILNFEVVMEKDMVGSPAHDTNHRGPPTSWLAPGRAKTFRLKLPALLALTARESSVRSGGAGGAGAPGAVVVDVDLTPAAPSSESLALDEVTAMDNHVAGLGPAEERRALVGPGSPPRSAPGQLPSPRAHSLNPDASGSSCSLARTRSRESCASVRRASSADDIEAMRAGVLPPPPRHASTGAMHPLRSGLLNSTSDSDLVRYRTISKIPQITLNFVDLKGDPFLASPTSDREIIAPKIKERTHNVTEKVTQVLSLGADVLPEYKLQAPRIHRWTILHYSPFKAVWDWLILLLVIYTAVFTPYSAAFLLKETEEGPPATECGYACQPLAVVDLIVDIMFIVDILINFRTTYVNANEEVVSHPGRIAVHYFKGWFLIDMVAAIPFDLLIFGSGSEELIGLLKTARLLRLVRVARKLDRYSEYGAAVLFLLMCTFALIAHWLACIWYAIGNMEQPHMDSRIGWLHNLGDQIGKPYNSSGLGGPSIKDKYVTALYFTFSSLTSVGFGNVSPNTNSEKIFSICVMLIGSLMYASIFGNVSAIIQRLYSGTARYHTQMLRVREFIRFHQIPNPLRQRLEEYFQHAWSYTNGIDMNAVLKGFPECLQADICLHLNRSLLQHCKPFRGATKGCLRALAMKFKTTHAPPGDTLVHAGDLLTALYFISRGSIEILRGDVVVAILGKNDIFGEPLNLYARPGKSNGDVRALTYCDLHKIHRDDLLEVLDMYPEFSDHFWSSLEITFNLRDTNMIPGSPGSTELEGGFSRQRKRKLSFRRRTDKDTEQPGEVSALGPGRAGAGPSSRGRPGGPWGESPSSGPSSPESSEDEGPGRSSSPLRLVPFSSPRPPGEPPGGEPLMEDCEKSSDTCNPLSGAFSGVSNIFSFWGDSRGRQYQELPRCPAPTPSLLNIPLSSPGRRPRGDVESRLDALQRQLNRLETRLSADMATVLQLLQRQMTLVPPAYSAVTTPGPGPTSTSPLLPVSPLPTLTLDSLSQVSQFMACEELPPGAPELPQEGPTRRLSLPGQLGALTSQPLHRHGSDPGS

Row | Structure (SMILES) | hERG current change (%, negative = inhibition) at 10uM [%]
1 | CC(C)N(C1=CC(=O)OC12CCCCC2)C(C)C | -0.582
2 | CCN1CCN(S(=O)(=O)c2cccc3nsnc23)CC1 | -5.57
3 | Cc1cccc(N2CCN(C(=O)c3ccc(-n4cncn4)c([N+](=O)[O-])c3)CC2)c1C | -58.9
4 | CS(=O)(=O)Nc1cccc(C2=NN(C(=O)c3cccc([N+](=O)[O-])c3)C(c3cccs3)C2)c1 (stereo not shown) | -13.4
5 | COCCNC(=S)NC1CC2CCCC(C1)N2Cc1cccs1 (stereo not shown) | -26.7
6 | CCOc1ncccc1C(=O)NCCc1ccc(Cl)cc1 | -5.75
7 | COc1ccc(Nc2cc3n(c(=O)n2)CCc2cc(OC)c(OC)cc2-3)cc1 | 4.8
8 | C=CCN1N=C(/C=C/c2ccc(OC)cc2)CCC1=O | 6.48
9 | CC(C)OCCCNC(=O)c1ccc2c(=O)n(Cc3ccc4c(c3)OCO4)c(=S)[nH]c2c1 | 21.3
10 | COc1cccc(CC(=O)Nc2cc(S(=O)(=O)N3CCCCC3)ccc2C)c1 | -15.9
11 | COc1ccc(CC(=O)Nc2cc(Cl)ccc2N2CCCC2)cc1 | 15.7
12 | CCn1c(N2CCN(S(=O)(=O)c3ccc(Cl)cc3)CC2)nc2ccccc21 | -48.4
13 | COc1cccc(CC(=O)N2CCC(n3nccc3NC(=O)C3CCOC3)CC2)c1 (stereo not shown) | 21.7
14 | CCC(CO)NCC(O)COCc1ccc2c(c1)OCO2 (stereo not shown) | 10.1
15 | Cn1c(=O)c2c(nc(SCC(=O)NCc3ccc4c(c3)OCO4)n2Cc2ccccc2)n(C)c1=O | -46.9
16 | O=C(O)CCCCCCCCc1cn(CCc2c[nH]c3ccccc23)nn1 | 4.49
17 | CCN(CC(=O)NCc1ccc(F)cc1)Cc1nc2ccccc2c(=O)[nH]1 | -56.5
18 | CCN(CC)CCn1c(NC(=O)c2ccc(Cl)cc2)nc2ccccc21 | -31.5
19 | CC(NC(=O)c1ccco1)c1nc(-c2ccccc2Cl)no1 (stereo not shown) | 3.9
20 | Cc1c(Cl)cccc1NC(=O)CCC(=O)NNC(=O)c1ccco1 | 18.3
21 | CC(C)(C)c1ccc(NC(=O)CN2C(=O)NC(C)(C3CC3)C2=O)cc1 (stereo not shown) | -25.5
22 | O=C(COc1ccccc1)Nc1cccc(-c2nc3cc4ccccc4cc3[nH]2)c1 | -9.82
23 | O=C(Nc1c2c(nn1-c1ccccc1)CS(=O)(=O)C2)c1ccccc1Br | -0.51
24 | O=c1c2ccccc2nc(SCc2nnc(-c3ccccc3Br)o2)n1-c1ccccc1 | -1.38
25 | Cc1ccc(S(=O)(=O)N2CCN(C(=O)c3ccc(S(=O)(=O)N4CCCC4)cc3)CC2)cc1 | -6.64

Row | Structure (SMILES) | hERG current change (%, negative = inhibition) at 10uM [%]
26 | c1ccc2c(NC3CCCC3)nnc(NC3CCCC3)c2c1 | -74.9
27 | CC1CN(c2oc(COc3ccc(Cl)cc3Cl)nc2C#N)CC(C)O1 (stereo not shown) | -13.6
28 | COC(=O)C1=CN(Cc2ccccc2)C=C(C(=O)OC)C1c1cc(F)ccc1F | -12.6
29 | COC(=O)C1=C(C)N(Cc2ccccc2)C(=NCCCCO)N[C@H]1CCc1ccccc1 | -43.3
30 | Cc1ccc2nc(N(CCCN(C)C)C(=O)c3ccc(Br)s3)sc2c1.Cl | -44.3
31 | O=C(Cn1c(C(=O)N2CCN(C3CCCC3)CC2)cc2sccc21)c1ccccc1 | -76.1
32 | Cn1c(NC(=O)C[n+]2cc(-c3ccc(Cl)cc3)n3c2CCC3)cc(=O)n(C)c1=O.[Cl-] | 11.3
33 | COC(=O)c1ccc2nc(C)cc(Nc3ccc(N(C)C)cc3)c2c1.Cl | -67.1
34 | OCCN1CCN(CC#CCC(c2ccccc2)c2ccccc2)CC1 | -22.9
35 | COc1ccc(CNc2ccc3c(c2)nc(C)n3C)cc1 | -31.9
36 | O=S(=O)(c1ccc(F)cc1)N1CCN(CC(O)COCc2cccs2)CC1 (stereo not shown) | -18.5
37 | O=C(Nc1ccccc1N1CCCC1)C1CCN(C(=O)c2ccc(F)cc2)CC1 | -27.8
38 | CN(CC(=O)Nc1ccccc1Cl)C(=O)CSc1nnc(-c2ccco2)o1 | -7.79
39 | Cc1ccc(NC(=S)N2CCC(N(C)CC3CCCO3)CC2)cc1 (stereo not shown) | -4.57
40 | CN1CCN(c2ccccc2NC(=O)c2cccc([N+](=O)[O-])c2)CC1 | -80.1
41 | Cl.O=C(CCCN1CCc2[nH]c3ccc(F)cc3c2C1)c1ccc(F)cc1 | -70.4
42 | c1ccc(Nc2ncnc3sc4c(c23)CCC4)cc1 | 0.132
43 | CN(CCc1ccccn1)C1CC(=O)N(c2ccc(Cl)cc2)C1=O (stereo not shown) | 6.39
44 | Cc1ccc2nc(N(CCCN(C)C)C(=O)c3ccc(S(=O)(=O)N(C)C)cc3)sc2c1.Cl | -42.1
45 | Cc1ccc2c(c1)C1CN(C)CCC1N2S(=O)(=O)c1ccc(Oc2ccc([N+](=O)[O-])cc2)cc1 (stereo not shown) | -21.3
46 | CC(CN1CCCC1)OC(=O)c1ccc(F)cc1.Cl (stereo not shown) | -10.1
47 | CC1(C)Cc2nc3oc4c(N(CCO)Cc5ccccc5)ncnc4c3cc2CO1 | -65.6
48 | CCOC(=O)c1c(CN(CC)CC)n(C)c2cc(Br)c(O)cc12.Cl | -73.6
49 | CCOc1ccccc1NC1=C(Cl)C(=O)N(c2ccc(OC)cc2)C1=O | -10.4
50 | O=C(NCc1ccccc1)C1=C[C@@H](c2ccc(Br)cc2)C[C@@H](OCCCCO)O1 | -36.8

Row | Structure (SMILES) | hERG current change (%, negative = inhibition) at 10uM [%]
51 | COC1CCCN(Cc2c(C(=O)N3CCc4ccccc4C3)nc3ccc(Cl)cn23)C1 (stereo not shown) | -35.9
52 | O=C(C1CCCN(c2ncnc3c2nc2n3CCCCC2)C1)N1CCN(c2ccccc2F)CC1 (stereo not shown) | -72
53 | COc1nc(N/N=C/c2ccccc2F)nc(N2CCCCC2)n1 | -15.6
54 | Cc1cc(S(=O)(=O)Nc2cccc(Cl)c2)c(C)s1 | 8.15
55 | CCN(CC)CCNC(=O)c1ccc(NC(=O)c2cn(-c3ccccc3)nc2-c2cccs2)cc1 | -32.7
56 | CCC1CCCCN1C(=O)C(=O)c1cn(CC(=O)N(CC)CC)c2ccccc12 (stereo not shown) | 21
57 | Br.CC(C)Cc1ccc(C2=CSC3=NCCN23)cc1 | -70.5
58 | COc1ccc(OC)c(NC(=O)CSc2ccc3nnc(-c4cccnc4)n3n2)c1 | -61.1
59 | NS(=O)(=O)c1cccc(NC(=O)CSc2nnc(C3CC3)n2C2CC2)c1 | 8.95
60 | Cc1cccc(C)c1NC(=O)CN(C)C(=O)c1cc(S(=O)(=O)N2CCOCC2)ccc1N1CCCC1 | -3.99
61 | O=c1[nH]c2ccccc2cc1CN(CC1CCCO1)S(=O)(=O)c1ccccc1 (stereo not shown) | -10.3
62 | Cc1ccc(OCCCNCCO)c(Br)c1.O=C(O)C(=O)O | -10.5
63 | Cc1cc(OC(=O)c2ccc(S(=O)(=O)N(C)C)cc2)c([N+](=O)[O-])c(=O)[nH]1 | 10.6
64 | O=Cc1ccccc1OCCCOc1cccc2cccnc12 | -4.59
65 | O=[N+]([O-])c1ccccc1/C=C/C=N/n1c(-c2ccc(Cl)cc2)n[nH]c1=S | 17.5
66 | O=C(c1cnn2c1NC(c1ccc(Br)cc1)CC2C(F)(F)F)N1CCN(C23CC4CC(CC(C4)C2)C3)CC1 (stereo not shown) | -7.5
67 | COc1ccc(C(=O)NCCc2ccc(Cl)cc2)cc1S(=O)(=O)N1CCCCC1C (stereo not shown) | -52.3
68 | CCS(=O)(=O)N1CCC(C(=O)NCCCN2CCC(Cc3ccccc3)CC2)CC1 | -65.5
69 | O=C(NC(=S)NC1CCCCCCCCCCC1)c1cccnc1 | -4.46
70 | O=c1oc2ccccc2c(N2CCCC2)c1CN1CCCC1 | 13
71 | CCn1c2ccc(F)cc2c2nnc(SCCN3CCCCC3)nc21 | -61
72 | CN(C)Cc1ccccc1Sc1ccc(O)cc1O.O.O=C(O)/C=C\C(=O)O | -3.84
73 | CCOc1ccc(/C=N/NC(=O)c2ccc(Cn3cc([N+](=O)[O-])cn3)o2)cc1 | -31.4
74 | Cc1ccc2c(c1)NCC(C(=O)NC1CCC(C)CC1)O2 (stereo not shown) | 6.16
75 | CCn1cc(C(=O)NCC(OC)OC)c(=O)c2cc(S(=O)(=O)N(C)C3CCCCC3)ccc21 | -44.2

Row | Structure (SMILES) | hERG current change (%, negative = inhibition) at 10uM [%]
76 | COc1ccc2sc(N(CCN(C)C)C(=O)c3ccc4ccccc4c3)nc2c1.Cl | -0.0157
77 | COC(=O)[C@H]1C[C@@H]1[C@H](NC(=O)c1cc(C)on1)c1ccccc1 | 10.3
78 | O=C(C[n+]1cc(-c2ccccc2)n2c1CCC2)Nc1nc(-c2ccccc2)cs1.[Cl-] | -35.1
79 | COc1ccc(NC(=O)C23CC4CC(C2)CC(n2cnc(Br)n2)(C4)C3)cc1Cl | 3.08
80 | CCCCN(C)CCNC(=O)C1CCN(S(=O)(=O)c2cccc3nsnc23)CC1 | -15.3
81 | CCOC(=O)N/N=C/C(Cl)=C/c1ccccc1 | 0.407
82 | COc1cc(O)c(C(CC(=O)N2CCCC2)c2ccc3c(c2)OCO3)c(OC)c1 (stereo not shown) | 6.4
83 | CCCC(=O)Nc1ccc2c(c1)nc(CCN1CCCCC1)n2C | -4.96
84 | CCCCC(=O)Nc1nnc(SCC(=O)NCC2CCCO2)s1 (stereo not shown) | -24.8
85 | CC(=O)c1cn(Cc2ccc(C#N)cc2)c2ccccc12 | -19.9
86 | CCN(CC)C(=N)/C(C#N)=N/Nc1ccc(C)cc1 | -56.6
87 | CCOC(=O)c1c(CN2CCN(CC#N)CC2)n(C)c2cc(Br)c(OC)cc12 | 10.9
88 | CCC(Sc1nc2ccccc2o1)C(=O)Nc1nnc(C)s1 (stereo not shown) | -12.4
89 | Nn1c(SCC(=O)Nc2nccs2)nnc1C1CC1 | 6.89
90 | O=C(c1cc(-c2ccc(Cl)cc2)n(-c2ccc(Cl)cc2)n1)N1CCOCC1 | -80.8
91 | CS(=O)(=O)c1ccccc1C(=O)Nc1cc2c(cc1C(=O)O)OCCCO2 | -57.3
92 | Cc1nc(-c2ccccc2)sc1C1(C)CC(c2ccccc2F)=NO1 (stereo not shown) | 1.13
93 | Cc1ccc(NC(=S)NC2CC3CCCC(C2)N3Cc2cccs2)cc1 (stereo not shown) | -56.5
94 | CCCCNC(=O)c1onc(CSc2ccc(F)cc2)c1C(=O)NCCCC | -10.2
95 | O=C(Nc1ccccc1F)Nc1ccc([N+](=O)[O-])cc1Cl | 18.4
96 | CCCC(=O)c1ccc(N2CCN(C(=O)OCC)CC2)c(F)c1 | -14.2
97 | COc1cc(OC)c(OC)cc1CN1CCCC(C(=O)c2sccc2C)C1 (stereo not shown) | -63.4
98 | O=C(c1ccc2c(c1)N(Cc1ccccc1)CCS2)N1CCCCC1 | -32.9
99 | CCN(CC(=O)Nc1cc(Cl)ccc1C)C(=O)CCOc1ccc(C)cc1 | -8.25
100 | Cc1ccc(-c2csc3nc4c5ccccc5c(NCCCN(C)C)nn4c(=O)c23)cc1 | -78
